Assay outcomes as filed in PubChem.
SKKanGAS inh – blocks kanamycin growth of S. pyogenes SKKanGAS strain; 1.3% of 300,000 active; AID 1662; inhibition, % at 7.5 µM; BacTiter-Glo, 6 h;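 active means mean replicate score, as percent of positive control median, at least 50; inconclusive means mean below 50 but one replicate at or above 50; inactive means mean and every replicate below 50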;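 further: strain carries kanamycin resistance gene driven by streptokinase promoter and grows in 40 µg/ml kanamycin; loss of luminescence reflects streptokinase promoter inhibition or plain growth inhibition; 0% = median of DMSO wells and 100% = positive control at its reference dose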
Calb FLC – affects C. albicans growth with fluconazole; C. albicans CaCi-2 (fluconazole-resistant clinical isolate) + fluconazole, Alamar Blue growth, 48 h; growth inhibition, % (no concentration beside the values); 0.57% of 300,000 active;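 active means growth inhibition above about 58% in most replicates, limit read from the data, passing the limit was not always enough; inconclusive means exactly half the replicates above a set limit; inactive means most replicates below a set limit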;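 further: all wells also contain fluconazole at 8 µg/ml as a sub-toxic cotreatment; 0% = median of DMSO wells and 100% = median of geldanamycin control wells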
CR mimetic SO – caloric restriction mimetics inhibiting age-related superoxide in yeast | superoxide response (% of plate mean), % at 10 µM | 0.18% of 330,000 active | S. cerevisiae aged cells, superoxide DHE fluorescence; active compounds read low | AID 2690;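 active means superoxide response under a set limit, about three screen SD below normal, cut at about 65% in these data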;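 further: yeast aged for seven days with compound at 30 °C before DHE staining; 100% = average MFI of all compound-treated wells on the plate with controls excluded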
Platelet DG rel – modulates dense granule release in human platelets. human platelet-rich plasma, SFLLRN dense granule ATP release, luminescence. AID 1663. 0.22% of 300,000 active. inhibition, %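 (compounds screened at 7.5 µM in platelet-rich plasma)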;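 active means mean replicate score, as percent of positive control, at or above 50; inconclusive means mean below 50 but at least one replicate at or above 50; inactive means mean and every replicate below 50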
PolyA inhibitor – inhibitors of polyadenylation in S. cerevisiae | S. cerevisiae SKY197-pL101 polyadenylation reporter, beta-gal luminescence; efflux-impaired pdr1/pdr3 knockout yeast; score 100 = 6 SD above DMSO | activity score, % at 12 µM | 0.02% of 300,000 active;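 active means lowest replicate activity score at least 50, where 100 means six control SD above control mean; inconclusive means lowest score under 50 but half or more replicates reach 50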;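 further: yeast exposed to compound for 9 h at 30 °C; higher score means more reporter readthrough which indicates perturbed polyadenylation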
Active calls of the source: *; ? = inconclusive; . = no result shown. Hits are enriched below; roughly 2% of the tested compounds scored in any of these assays.

SMILES	SKKanGAS inh	Calb FLC	CR mimetic SO	Platelet DG rel	PolyA inhibitor
COc1cccc(Oc2cn[nH]c2-c2ccc(OC)cc2O)c1	14	3	118	.	-10
O=C1CC(c2cccs2)Cc2nc(NCC3CCCO3)ncc21 (stereo unspecified)	-10	-7	88	-5	19
O=C(O)c1ccccc1Oc1ccc(Oc2ccccc2)cc1	-3	-4	100	6	2
Cc1cc(=O)oc2cc(OCC3CC(c4ccc(Cl)cc4)=NO3)ccc12 (stereo unspecified)	-1	0	97	-6	26
CN1C(=O)C(C)(C)c2cc(S(=O)(=O)NCC3CCC(C(=O)NCc4ccccc4)CC3)ccc21 (stereo unspecified)	-1	-9	90	3	0
O=c1cc(O)c2c(=O)n(-c3ccccc3)c3c(c2o1)CCCCCC3	56*	-1	96	-7	-12
S=c1[nH]nc(-c2cccs2)n1/N=C/c1cn(-c2ccccc2)nc1-c1ccccc1	75*	16	89	0	7
COC(=O)c1c(NC(=O)CSc2ncn[nH]2)sc(C)c1C	-5	12	101	-12	4
Cc1cccc(-c2nnc(NC(=O)c3ccc(Cl)cc3)o2)c1	122*	?	129	-8	-2
Cc1ccc(CNC(=O)CCSCCC(=O)NCc2ccc(C)cc2)cc1	-14	3	98	-1	-7
Cc1ccccc1C1CC(c2ccccc2OC(F)F)Nc2ncnn21 (stereo unspecified)	32	6	88	-1	1
CC(C)S(=O)(=O)c1csc(C(=O)Nc2ccc(F)cc2)c1N	20	-5	105	57*	-6
N#Cc1cnn2c(-c3cccc([N+](=O)[O-])c3)ccnc12	.	.	104	.	.
O=C1c2ccccc2C(=O)C2OC12 (stereo unspecified)	21	3	124	-26	-22
COc1ccc(NC(=O)N2CCc3ccccc32)cc1	8	5	117	53*	-15
COc1ccc(OCC(=O)NNC(=S)NC(=O)c2ccc(Br)o2)cc1	71*	22	124	-4	2
O=C(CNc1ccccc1F)N/N=C/C1CC=CCC1 (stereo unspecified)	.	123*	95	.	.
CCOc1cc(/C=C2\SC(=S)N(NS(=O)(=O)c3ccccc3)C2=O)ccc1O	24	88*	104	12	0
O=C(c1ccc(Br)o1)N1N=C(c2ccc(Cl)cc2)CC1c1ccco1 (stereo unspecified)	60*	0	103	28	3
CCN1/C(=C/c2ccc3cc(C)ccc3[n+]2CC)Sc2ccc3sccc3c21	115*	101*	136	6	-9
CSc1nc(N)nc(N(C)C)n1	-5	1	105	-5	-2
O=C(CN1CCN(Cc2cccc(F)c2)CC1)Nc1ccccc1F	-3	6	108	-1	-8
CN1CCN(C2Cc3ccc(F)cc3Sc3cc(F)c(Cl)cc32)CC1 (stereo unspecified)	97*	42	93	15	7
O=C(O)c1ccc(N/N=C/c2ccc(-c3ccc(Cl)cc3Cl)o2)cc1	84*	-9	112	2	-4
CC(C)N1CCc2c(sc(NC(=O)c3cc(-c4cccs4)nc4ccccc34)c2C(N)=O)C1	19	-9	98	1	13
SMILES	SKKanGAS inh	Calb FLC	CR mimetic SO	Platelet DG rel	PolyA inhibitor
CCOC(=O)c1sc2ncnc(N3CCN(c4ccc(OC)cc4)CC3)c2c1C	69*	-2	91	7	-3
Cc1ccc(NNC(=O)c2ccno2)cc1Cl	7	0	98	23	-25
Cc1ccc(OCCCn2ccnc2)c(Br)c1	6	-17	106	7	8
NC(=O)c1nc(-c2cccs2)nc2c1[nH]c(=O)n2-c1ccc(F)cc1	-11	3	111	14	-6
CCCCc1ccc(-n2nnnc2SCC(=O)Nc2cc(OC)c([N+](=O)[O-])cc2C)cc1	0	6	104	-1	12
Cc1ccccc1C(=O)Nc1ccc(-c2nc3ccc(C(=O)c4ccccc4)cc3[nH]2)cc1	31	1	91	6	14
COc1cc(OC)cc(C(=O)Nc2nc(CC(=O)NCc3ccc(F)cc3)cs2)c1	12	1	100	0	24
COc1ccc(-c2c(C#N)c(N)nc3sc(C(=O)c4ccccc4)c(N)c23)cc1	53*	0	88	12	-5
Cc1ccc(-c2nc3sc(C#N)c(N)n3c(=O)c2C#N)cc1	12	111*	110	-28	4
